{"source": "PubChem BioAssay (EPA / NIEHS)", "note": "Inconclusive results are not listed. Active and inactive are the calls of the source. The calls were made as follows: active = hit-call score of the fitted dose curve at least 0.9, where 1 is the maximum; inconclusive = response in the unintended direction; inactive = score below 0.9.", "data": [{"assay": "CCTE_Harrill_HTTr_CellCount_MCF7: CCTE's Cell Proliferation Assessment for the High-Throughput Transcriptomics (HTTr) Platform, Harrill Lab (AID 2284012);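 also: cells exposed to compound for six hours; intended direction is loss of nuclei count meaning fewer cells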", "description": "This is a cell-based assay that evaluates cell viability and cell growth using high content imaging to count the number of Hoechst-labeled nuclei that are present in an assay well in 384-well format.This is a cell-based assay that evaluates cell viability and cell growth in MCF-7 cells. This was part of a full screening experiment. High content imaging is used to count the number of Hoechst-labeled nuclei that are present in an assay well in 384-well format.The assay component endpoint CCTE_Harrill_HTTr_CellCount_MCF7 was analyzed with bidirectional fitting relation to DMSO as the negative control and baseline of activity. Using a type of viability reporter, loss-of-signal activity can be used to understand changes in cell count. To generalize the intended target to other relatable targets, this assay endpoint is annotated to cell cycle, where the subfamily is cell count.\nChemicals were tested in MCF7 cells in an eight point dilution series with a six hour exposure duration.", "values": [{"molecule": "CN(C)c1ccccc1", "outcome": "inactive"}, {"molecule": "O=C(N[C@H](c1ccccc1)[C@@H]1CN2CCC1CC2)c1c(Cl)ccc(C(F)(F)F)c1Cl", "outcome": "inactive"}, {"molecule": "c1ccc(N=Nc2ccccc2)cc1", "outcome": "inactive"}, {"molecule": "CS(=O)(=O)NC(=O)c1cc(Oc2ccc(C(F)(F)F)cc2Cl)ccc1[N+](=O)[O-]", "outcome": "inactive"}, {"molecule": "Nc1ccc(Oc2ccc(N)cc2)cc1", "outcome": "inactive"}, {"molecule": "N#CC(Br)Br", "outcome": "inactive"}, {"molecule": "Cc1ccc(N)c(N)c1", "outcome": "inactive"}, {"molecule": "Brc1ccc(Oc2ccccc2)cc1", "outcome": "inactive"}, {"molecule": "Clc1ccc(C(c2ccc(Cl)cc2)C(Cl)(Cl)Cl)cc1", "outcome": "inactive"}, {"molecule": "Clc1ccc(C(c2ccc(Cl)cc2)C(Cl)Cl)cc1", "outcome": "inactive"}, {"molecule": "Nc1ccc(Cl)cc1N", "outcome": "inactive"}, {"molecule": "CC(C)(C)OOC(C)(C)CCC(C)(C)OOC(C)(C)C", "outcome": "inactive"}, {"molecule": "CCCCOC(=O)c1ccccc1C(=O)OCc1ccccc1", "outcome": "inactive"}, {"molecule": "COC(=O)c1ccccc1N", "outcome": "inactive"}, {"molecule": "O=P(OCCCl)(OCCCl)OCCCl", "outcome": "inactive"}, {"molecule": "CCCCCCCCn1sccc1=O", "AC50": "50 µM (active)"}, {"molecule": "CCCCCOC(=O)c1ccccc1C(=O)OCCCCC", "outcome": "inactive"}, {"molecule": "ClC1=C(Cl)[C@]2(Cl)[C@H]3[C@H]([C@@H]4C=C[C@H]3C4)[C@@]1(Cl)C2(Cl)Cl", "outcome": "inactive"}, {"molecule": "CCN(CC)CCO", "outcome": "inactive"}, {"molecule": "c1ccc(C2CO2)cc1", "note": "(stereo not given)", "outcome": "inactive"}, {"molecule": "O=[N+]([O-])c1ccc(Oc2ccc(Cl)cc2Cl)cc1", "outcome": "inactive"}, {"molecule": "C[C@]12C=CC3=C4CCC(=O)C=C4CC[C@H]3[C@@H]1CC[C@@H]2O", "outcome": "inactive"}, {"molecule": "O=[N+]([O-])C(Br)(CO)CO", "outcome": "inactive"}, {"molecule": "COP(=S)(OC)SCN1C(=O)c2ccccc2C1=O", "outcome": "inactive"}, {"molecule": "O=C(O)C1C2CCC(O2)C1C(=O)O", "note": "(stereo not given)", "outcome": "inactive"}, {"molecule": "COC(=O)Nc1nc2ccccc2[nH]1", "outcome": "inactive"}, {"molecule": "[Cl-].[Cl-].[Hg+2]", "outcome": "inactive"}, {"molecule": "CC(C)(C)C(O)(CCc1ccc(Cl)cc1)Cn1cncn1", "note": "(stereo not given)", "outcome": "inactive"}, {"molecule": "COc1cc(C=O)cc2c1[C@H](COC(N)=O)[C@]1(OC(C)=O)ON2C[C@H]2[C@@H]1N2C(C)=O", "outcome": "inactive"}, {"molecule": "Nc1ccc([N+](=O)[O-])cc1", "outcome": "inactive"}, {"molecule": "CC(C)(O)c1cnn2c(-c3ccc(F)c(-c4c(F)cccc4C#N)c3)cnc2n1", "outcome": "inactive"}, {"molecule": "c1ccc(NNc2ccccc2)cc1", "outcome": "inactive"}, {"molecule": "CCOc1cccc(C2(N3CCN(c4ccccc4)CC3)CCC(C)CC2)c1", "note": "(stereo not given)", "outcome": "inactive"}, {"molecule": "CN(C)[C@@H]1C(=O)C(C(N)=O)=C(O)[C@@]2(O)C(=O)C3=C(O)c4c(O)cccc4[C@@](C)(O)[C@H]3C[C@@H]12", "outcome": "inactive"}, {"molecule": "CC(O)CCO", "note": "(stereo not given)", "outcome": "inactive"}, {"molecule": "Nc1ccc(N=Nc2ccccc2)cc1", "outcome": "inactive"}, {"molecule": "Nc1cc(Cl)cc(C(=O)O)c1Cl", "outcome": "inactive"}, {"molecule": "Cc1ccc(N)cc1", "outcome": "inactive"}, {"molecule": "CN(C)c1ccc(C(=O)c2ccc(N(C)C)cc2)cc1", "outcome": "inactive"}, {"molecule": "CN(C)C(=O)Nc1ccc(Cl)cc1", "outcome": "inactive"}]}]}
